This is one part of a sample in which hits are shown more often than they occur.
Choline anaer gr: growth inhibitors of anaerobic choline-fed gram-negatives, minimal medium, absorbance | calls only | actives 0.2% (n = 55,000) | Gram-negative bacterium anaerobic choline minimal medium; hits give low values | AID 1963822, 2024; call rule not given here
An asterisk follows results filed as active; ! = a repeat was not active.

For CCCCC[C@H](O)/C=C/[C@@H]1[C@@H](C/C=C/CCCC(=O)O)[C@H](O)C[C@H]1O the results were Choline anaer gr inactive.
`Cc1nc(-c2ccc(F)cc2)sc1-c1ccc(SCc2ccccn2)nn1` gave Choline anaer gr inactive.
O=C(NC1CCCCC1)c1cnc2sc3c(n2c1=O)CCCCC3 was read as Choline anaer gr inactive.
`CCCCn1c(=O)c2sccc2n2c(CCC(=O)NC3CCCCC3)nnc12` gave Choline anaer gr inactive.
`CCOc1c(Br)cc(C2Nc3ccc(CC)cc3[C@H]3OCC[C@@H]23)cc1OC` (some centres not stated) gave Choline anaer gr inactive.
`CCN(CC)CCOc1ccc(Cc2ccccc2)cc1` gave Choline anaer gr inactive.
`CCCCC/C=C\C/C=C\C/C=C\CCCCCCC(=O)O` gave Choline anaer gr inactive.
`COc1cc(-c2nc3cnc(Br)cn3c2Nc2ccc(OC)c(OC)c2)ccc1O` gave Choline anaer gr inactive.
For O=c1onc2n1-c1cc(Br)ccc1OC2 the results were Choline anaer gr active.
Clc1ccc2nc(-c3ccccn3)c(Nc3ccc4c(c3)OCCO4)n2c1 was read as Choline anaer gr inactive.
Screening Cc1c(O)cccc1C(=O)NC(CSc1ccccc1)C(O)CN1C[C@H]2CCCC[C@H]2CC1C(=O)NC(C)(C)C (some centres not stated) returned Choline anaer gr inactive.
CCCN1CCN(S(=O)(=O)c2cc(-c3nnc(C(C)C)o3)co2)CC1 was read as Choline anaer gr inactive.
For COc1ccc2c(c1)c(C1=C(c3c[nH]c4ccccc34)C(=O)NC1=O)cn2CCCN(C)C the results were Choline anaer gr inactive.
COc1ccc(CNC(=O)C2(C)CCCN(C(=O)COc3ccccc3)C2)cc1 (configuration not stated) was read as Choline anaer gr inactive.
Cc1noc2nc(C)n(CC(=O)N3CCC(C)CC3)c(=O)c12 was read as Choline anaer gr inactive.
O=C(CC1CC1)N1CCCN(Cc2noc(-c3ccccc3)n2)CC1 was read as Choline anaer gr active.
Screening CC(C(=O)NCCCN1CCCC1)C1CCN(S(=O)(=O)c2cccs2)CC1 (configuration not stated) returned Choline anaer gr inactive.
`CCCn1cnc2nc(CSc3ccccc3NC(=O)COc3ccccc3)cc(=O)n21` gave Choline anaer gr inactive.
CN(CCNc1ncnc2onc(-c3cccc(Cl)c3)c12)C1CCCCC1 was read as Choline anaer gr active.
`Cc1cc(OCC(O)Cn2c(C3CC3)nc3ccccc32)cc(C)c1Cl` (configuration not stated) gave Choline anaer gr inactive.
Cc1nc(CN2C(=O)COc3ccc(S(=O)(=O)N4CCCCC4)cc32)no1 was read as Choline anaer gr inactive.
`COc1ccccc1NC(=O)NCc1ccnc(N2CCCCC2)c1` gave Choline anaer gr active.
CCCCC/C=C\C/C=C\CCCCCCCC(=O)O was read as Choline anaer gr inactive.
O=C(NCc1ccccc1)C1CCCN(c2nc3cccnc3n(Cc3ccccc3)c2=O)C1 (configuration not stated) was read as Choline anaer gr inactive.
Screening Cc1csc(NC(=O)Cn2ccc3ccc(-c4nnc(C)o4)cc32)n1 returned Choline anaer gr inactive.
CCCOc1ccc(C2NCCc3c2[nH]c2ccccc32)cc1OC (configuration not stated) was read as Choline anaer gr inactive.
Screening COc1ccc(CNc2ccc(C(=O)N3CCc4ccccc43)nn2)cc1 returned Choline anaer gr active.
`CN(C)c1ccc(NC(=O)c2ccc(Br)cc2)c(C(=O)O)c1` gave Choline anaer gr inactive.
CCc1ccc(OCc2nc(CCN(C)C(=O)Nc3ccc(C(=O)OC)cc3)no2)cc1 was read as Choline anaer gr active.
`COC1C=CO[C@@]2(C)Oc3c(C)c(O)c4c(O)c(c5c(nc6cc(C)ccn65)c4c3C2=O)NC(=O)C(C)=CC=CC(C)C(O)C(C)C(O)C(C)C(OC(C)=O)C1C` (some centres not stated) gave Choline anaer gr inactive.
For CC1CCCN(c2ccc(NC(=O)c3ccccc3Cl)c(C(=O)O)c2)C1 (configuration not stated) the results were Choline anaer gr active.
CC(C)OC(=O)CCC/C=C\C[C@@H]1[C@@H](/C=C/C(=O)COc2cccc(C(F)(F)F)c2)[C@H](O)C[C@@H]1O was read as Choline anaer gr inactive.
Screening CCCCN(C)c1ccc(NC(=O)C2CC2)c(C(=O)O)c1 returned Choline anaer gr inactive.
Screening CCN1CCCC1CNC(=O)c1c(O)c(Cl)cc(Cl)c1OC (configuration not stated) returned Choline anaer gr inactive.
`COc1ccccc1NC(=O)Nc1ccc(Nc2cc(N3CCCC3)nc(C)n2)cc1` gave Choline anaer gr inactive.
For CCCN1CCN(C(=O)c2cc3sc(C)c(CN4CCCCC4)c3[nH]2)CC1 the results were Choline anaer gr inactive.
COc1ccccc1CNC(=O)c1sc(=S)n(-c2ccc(Cl)cc2)c1N was read as Choline anaer gr inactive.
`CO[C@H]1/C=C/O[C@@]2(C)Oc3c(C)c(O)c4c(O)c(c(/C=N/N5CCN(C)CC5)c(O)c4c3C2=O)NC(=O)/C(C)=C\C=C\[C@H](C)[C@H](O)[C@@H](C)[C@@H](O)[C@@H](C)[C@H](OC(C)=O)[C@@H]1C` gave Choline anaer gr active!.
Cc1[nH]c(C)c(S(=O)(=O)N2CCC(C(=O)N3CCc4ccccc43)CC2)c1C(=O)N1CCCCC1 was read as Choline anaer gr inactive.
`COc1ccccc1NC(=O)CN(C)S(=O)(=O)c1cc2c(cc1C)NC(=O)CO2` gave Choline anaer gr inactive.
CCCCC/C=C\C/C=C\CCCCCCCC(N)=O was read as Choline anaer gr inactive.
Screening O=C(Nc1nc2ccccc2s1)c1ccc(S(=O)(=O)N2CCc3ccccc3C2)cc1 returned Choline anaer gr inactive.
Screening CCN1CCc2nc(NC(=O)c3ccc(S(=O)(=O)N4CCc5ccccc5C4)cc3)sc2C1 returned Choline anaer gr active.
`NC(N)=N/N=C/c1c(Cl)cccc1Cl` gave Choline anaer gr active!.
Screening O=C(c1ccc(NC2CCCC2)nn1)N1CCc2ccccc21 returned Choline anaer gr inactive.
`CN1CCN(c2ccc(NC(=O)c3ccccc3Cl)c(C(=O)O)c2)CC1` gave Choline anaer gr inactive.
Screening O=S(=O)(Nc1cccc(-c2nnc(-c3ccccc3)o2)c1)c1cccc(Cl)c1 returned Choline anaer gr inactive.
Screening CCc1nc(OCC(=O)Nc2cc(C)cc(C)c2)c2ccccc2n1 returned Choline anaer gr inactive.
Screening Cc1ccc(NC(=O)C2CCN(c3nnc(-n4c(C)ccc4C)s3)CC2)cc1C returned Choline anaer gr inactive.
For O=C(Nc1ccc(Cl)cc1)Nc1cccc(-c2nnc(-c3ccccc3)o2)c1 the results were Choline anaer gr inactive.
Cc1noc2nc[nH]c(=O)c12 was read as Choline anaer gr active.
For CCc1ccc(-c2[nH]ncc2CN2CCCC2c2cc(CC)no2)cc1 (configuration not stated) the results were Choline anaer gr inactive.
O=C(Nc1ccc(N2CCC(Cc3ccccc3)CC2)cc1C(=O)O)c1ccccc1Cl was read as Choline anaer gr active.
Screening CCCCC[C@H](O)/C=C/[C@H]1[C@H](O)CC(=O)[C@H]1CCCCCCC(=O)O returned Choline anaer gr inactive.
`O=c1c(-c2ccccc2)c(N2CCc3ccccc3C2)c1=O` gave Choline anaer gr inactive.

Screens: PubChem, ICCB-Longwood Screening Facility, Harvard Medical School
